# From PubChem BioAssay (NCATS)
# Records with an inconclusive call do not appear. A call without a number means that no potency is given here. Activity calls are given as the source filed them. The call rests on the fitted dose curve; in most records, active means well fitted inhibition curve with a large enough effect; inconclusive means small, poorly fitted or top-dose-only effect; inactive means flat fitted curve, though single readings scatter.
# Test: qHTS to identify inhibitors of the type 1 interferon - major histocompatibility complex class I in skeletal muscle: primary screen against the NCATS LOPAC collection (AID 1347405);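 further: lytic HiBiT luminescence reporting HLA-B protein level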
# Settings: iHSKM muscle cells, IFN-b-induced MHC-I HiBiT luminescence, 24 h; series mostly up to 45.9 µM
# Outline: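 Luminescence from HiBiT fused to endogenous HLA-B in CRISPR-engineered human myoblasts served as the read-out. Cells received 4.0 ng/ml IFN-beta plus compound (seven concentrations, 1:4.3 steps, highest 46 uM final) for 24 hrs before lytic detection.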
# Potency means the concentration at half of the fitted maximal effect.
row,Structure (SMILES),Potency
1,CC(C)(C)OC(=O)NC1[C@H]2CNC[C@@H]12 (stereo partly drawn),inactive
2,CC(=O)OCC1=C(C(=O)O)N2C(=O)[C@@H](NC(=O)CCC[C@@H](N)C(=O)O)[C@H]2SC1,inactive
3,Cc1o[nH]c(=O)c1CC(N)C(=O)O (stereo not drawn),inactive
4,CN(N=O)c1ccc(O)c(O)c1,inactive
5,NC(Cc1cc(O)c(O)cc1O)C(=O)O (stereo not drawn),inactive
6,CCCN1CCc2cc(O)cc3c2[C@H]1Cc1ccc(O)c(O)c1-3,inactive
7,O=C1C=CC(=O)C=C1,inactive
8,NC(N)=Nc1ccc2[nH]c3c(c2c1)C[C@@]1(O)[C@H]2Cc4ccc(O)c5c4[C@@]1(CCN2CC1CC1)[C@H]3O5,inactive
9,NC(CCCCCP(=O)(O)O)C(=O)O (stereo not drawn),inactive
10,CC(C)NP(=O)(NC(C)C)OP(=O)(NC(C)C)NC(C)C,inactive
11,COc1ccc2[nH]cc(CCN)c2c1,inactive
12,Cc1[nH]c2ccc(O)cc2c1CCN,inactive
13,NNC(N)=O,inactive
14,[Cl-].[Cl][Pt].[NH2-].[NH2-].c1ccncc1,inactive
15,O=C(NC1CN2CCC1CC2)c1cc2ccoc2cn1 (stereo not drawn),inactive
16,Cc1sc2ccccc2c1CC1=NCCN1,inactive
17,COc1ccc2[nH]c3c(c2c1)CCNC3,inactive
18,C[C@H](N)CN1CCc2ccc(Br)cc21,inactive
19,NC(=O)c1ccc(OCC(O)CN2CC=C(c3ccc(F)cc3)CC2)cc1 (stereo not drawn),inactive

row,Structure (SMILES),Potency
1,CCCn1c(=O)c2[nH]c(C3CCCC3)nc2n(CCCOC(=O)c2ccc(S(=O)(=O)F)cc2)c1=O,inactive
2,CCCN(CCC)C1Cc2cc(OC)c(OC)cc2C1,inactive
3,CN1CCC(c2c[nH]c3ccc(O)cc23)CC1,inactive
4,CCCN1CC[C@@H]2c3cc(O)ccc3CC[C@@H]21,inactive
5,C[N+](C)(C)CCOC(=O)CBr,inactive
6,c1ccc2c(N3CCNCC3)cccc2c1,inactive
7,CCS(=O)(=O)Nc1cccc(C(=C2CCCCC2)c2cnc[nH]2)c1,inactive
8,C[C@H](N)Cc1cccc(C(F)(F)F)c1,inactive
9,CO[C@H]1CC=C2CCN3CCC4=C(CC(=O)OC4)[C@]23C1,inactive
10,CC(N)Cc1c[nH]c2ccc(OCc3cccs3)cc12 (stereo not drawn),inactive
11,O=c1ccc2[nH]cc(C3=CCNCC3)c2[nH]1,inactive
12,NCC(O)c1cc(O)c(O)cc1F (stereo not drawn),inactive
13,CCCN(CCC)C1CCc2cccc(O)c2C1 (stereo not drawn),inactive
14,O=C1/C(=C/c2ccccc2)C[C@@]2(O)[C@H]3Cc4ccc(O)c5c4[C@@]2(CCN3CC2CC2)[C@H]1O5,2000 nM (active)
15,Nc1cc2c(ncn2CCOCP(=O)(O)O)c(=O)[nH]1,inactive
16,N=C(N)c1ccc(CS(=O)(=O)F)cc1,inactive
17,CC(=O)c1c(O)c(C)c(O)c(Cc2c(O)c3c(c(C(=O)/C=C/c4ccccc4)c2O)OC(C)(C)C=C3)c1O,inactive
18,CC(C)(O)[C@@H]1C2OC(=O)[C@@H]1[C@]1(O)C[C@H]3O[C@]34C(=O)O[C@H]2[C@]14C (tested in a mixture with another compound),inactive
19,C[C@H]1C2Cc3ccc(O)cc3[C@@]1(C)CCN2CC1CC1,inactive
